Assay outcomes: PubChem, Buhrlage Lab, Dana-Farber Cancer Institute and Novartis Institutes for BioMedical Research (Cambridge, Mass)
OTUD3 inh – human OTUD3 deubiquitinase inhibition. Q5T2D3. purified OTUD3, Ub-rhodamine fluorescence, 2 h. inhibition, % at 25 µM. 0.7% of 47,000 active
USP28 block – human USP28 deubiquitinase inhibition. 3% of 47,000 active. purified USP28, Ub-rhodamine cleavage fluorescence, 30 min. inhibition, % at 25 µM. AID 1645857
Target sequence (Q96RU2 whole entry, looked up): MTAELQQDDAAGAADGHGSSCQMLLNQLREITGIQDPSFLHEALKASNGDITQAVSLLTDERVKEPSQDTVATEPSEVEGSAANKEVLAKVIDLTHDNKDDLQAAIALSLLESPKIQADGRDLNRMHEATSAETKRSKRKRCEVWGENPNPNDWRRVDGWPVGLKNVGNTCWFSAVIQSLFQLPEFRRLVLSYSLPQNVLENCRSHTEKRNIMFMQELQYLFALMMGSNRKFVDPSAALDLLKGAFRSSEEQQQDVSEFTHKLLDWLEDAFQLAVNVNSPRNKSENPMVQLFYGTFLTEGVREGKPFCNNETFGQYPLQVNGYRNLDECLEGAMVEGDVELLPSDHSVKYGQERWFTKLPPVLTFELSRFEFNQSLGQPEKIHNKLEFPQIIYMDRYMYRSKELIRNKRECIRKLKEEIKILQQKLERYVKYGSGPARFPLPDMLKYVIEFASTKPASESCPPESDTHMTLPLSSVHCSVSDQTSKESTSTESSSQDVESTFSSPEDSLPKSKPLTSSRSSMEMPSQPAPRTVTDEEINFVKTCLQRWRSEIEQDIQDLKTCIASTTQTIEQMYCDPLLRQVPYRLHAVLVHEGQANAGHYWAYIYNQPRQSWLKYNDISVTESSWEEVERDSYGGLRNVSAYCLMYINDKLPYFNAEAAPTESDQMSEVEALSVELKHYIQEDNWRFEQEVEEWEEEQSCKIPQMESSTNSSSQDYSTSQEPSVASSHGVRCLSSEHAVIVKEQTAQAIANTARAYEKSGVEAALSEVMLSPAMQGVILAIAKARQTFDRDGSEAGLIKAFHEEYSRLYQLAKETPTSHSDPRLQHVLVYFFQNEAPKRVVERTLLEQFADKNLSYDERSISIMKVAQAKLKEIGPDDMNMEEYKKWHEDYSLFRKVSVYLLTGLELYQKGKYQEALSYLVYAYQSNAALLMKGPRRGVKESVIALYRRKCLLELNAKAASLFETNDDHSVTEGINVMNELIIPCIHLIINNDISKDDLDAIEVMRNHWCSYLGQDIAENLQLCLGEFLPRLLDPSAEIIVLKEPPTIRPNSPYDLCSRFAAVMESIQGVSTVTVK
* marks the source's active call; other numbers are inactive results; x = no result shown. Compounds with a hit are over-represented: about 3.3% of the library has one in this group of screens. No stated cut-off is given here; in the data, active means inhibition above about 30%; inactive means the rest.

SMILES	OTUD3 inh	USP28 block
Cc1cc(N2CCN(c3ncccn3)CC2)nc2ccc(NC(=O)/C=C/c3ccc(OCCC(C)C)cc3)cc12	5	5
COc1cccc(O[C@@H]2C[C@@H](NC(=O)c3cnn(C)c3)[C@H](N3CCOCC3)[C@H]2O)c1	7	-5
COc1ccc(C(=O)NCc2csc3ccccc23)cc1	25	35*
O=c1ccc(-c2noc(Cc3c(F)cccc3Cl)n2)c[nH]1	14	93*
COCCN(C1CCN(Cc2ccccc2S(C)(=O)=O)CC1)S(=O)(=O)c1cccc2cccnc12	-15	-19
O=C1CC(c2ccccc2F)c2c(nc(-c3ccccc3)[nH]c2=O)N1 (configuration not stated)	0	4
CCCCc1nc2sc3c(SCC(=O)OC)ncnc3c2c2c1CCC2	-9	26
CC(C)(C)CC(=O)N1CCC(c2nc3c(nnn3Cc3c(F)cccc3Cl)c(=O)[nH]2)CC1	0	1
O=C(COc1cccc(F)c1)N1CCSc2ccccc21	1	25
COc1cccc(NC(=O)CCc2ccc3nc(NC(=O)C(C)C)sc3c2)c1	0	13
Cc1ccc(NC(=O)CNC(=O)c2cc3ccccc3o2)cc1	-2	-9
CC(=O)c1oc2nc3c(c(-c4ccc(Cl)cc4)c2c1N)CCc1ccccc1-3	37*	9
CCOc1ccccc1NC(=O)C(OC(=O)c1ccc(OCC(=O)Nc2ccc(OC)cc2)c(OC)c1)c1ccccc1 (configuration not stated)	1	-11
CC(C)(C)c1ccc(C(=O)Nc2ccc(Oc3cccnc3)nc2)cc1	8	53*
Cc1c(C(C)OC(=O)c2ccc(F)cc2)sc2ncnn12 (configuration not stated)	18	29
Cc1ccc(NC(=O)c2ccc(N3CCCCC3)nn2)cc1F	-6	0
CCCCCNc1ncnc2c1CN(C1CCNC1)C(=O)CN2C (configuration not stated)	-5	-6
O=C(CCc1nnc2n(Cc3ccccc3Cl)c(=O)c3ccccc3n12)NCc1ccccn1	13	36*
Cc1ccc(NC(=O)COC(=O)Cn2cnc3c2c(=O)n(C)c(=O)n3C)cc1	5	8
CCOc1ccc([C@@H]2c3c(C)nn(-c4ccccc4)c3NC(=O)[C@H]2NC(=O)c2cccc(C)c2)cc1	5	15
O=C(Cc1cc(-c2ccc(Cl)cc2)on1)NCCc1ccccc1	-1	-13
Clc1cccc(-n2cc(-c3ccccc3)c3c(NCc4ccccn4)ncnc32)c1	7	53*
CC(C)=CCC/C(C)=C/COc1ccc(/C=C2\C(=O)N(O)[C@@H](C)C(=O)N2O)cc1	6	47*
CCOc1ccc(-n2c(SCC(=O)N3CC(=O)Nc4ccccc43)nnc2-c2ccc(OC)cc2)cc1	-9	35*
CCOC(=O)N1CCN(S(=O)(=O)c2ccc(C(=O)Nc3ccc(OCC)cc3)cc2)CC1	2	5
SMILES	OTUD3 inh	USP28 block
CC(NC(=O)c1ccccc1)c1nc2ccccc2n1CC(=O)Nc1ccc(C#N)cc1 (configuration not stated)	0	0
O=C(Nc1ccc(SCc2nnc(-c3ccccc3)o2)cc1)C1CC1	-11	61*
CCC(C(=O)C(C)C(O)C(C)CCc1ccc(C)c(O)c1C(=O)O)C1OC(CC)(C2CCC(O)(CC)C(C)O2)CC1C (configuration not stated)	32*	41*
CC(C)(C)C(=O)COC(=O)c1c2c(nc3ccccc13)CCCCC2	3	2
Cc1ccc(C)c(NC(=O)CCc2c(C)nn(-c3cc(N4CCCC4)ncn3)c2C)c1	24	12
CC(=O)c1cc(-c2ccc(F)cc2)n(CC(=O)Nc2cccc(C)c2C)c1C	35*	22
CCn1cnc2ccc(C(=O)NC3CC3)cc2c1=O	-4	62*
Cc1noc2nc(C)n(CC(=O)NC3CCCC3)c(=O)c12	7	6
O=C(O)c1cccc(NC(=O)c2nn(Cc3ccccc3)c(=O)c3ccccc23)c1	-5	1
CCCc1nc2sc3c(N(CC)CC)ncnc3c2c2c1CCC2	1	52*
Cc1cccc(CNS(=O)(=O)c2ccc(-c3cc(C)no3)s2)c1	11	16
Cc1cccc(S(=O)(=O)N2CCN(c3cnn4c(C)nnc4c3)CC2)c1	1	-5
O=C1CCSc2ccc(Cl)cc2N1Cc1ccc(Cl)cc1	17	42*
O=C(OCc1cccc(Cl)c1)c1ccc2ccccc2n1	17	91*
Cc1cccc(CCNC(=O)Cn2nc(-n3c(C)ccc3C)c3c(C)cc(C)nc32)c1	11	0
Cc1cc(C)n(-c2ccnc(N3CCC(C(=O)NC4CCCC4)CC3)n2)n1	-2	0
Cc1ccccc1C(=O)Nc1ccc(Oc2ccc(C(C)(C)C)cc2)nc1	2	12
CCc1nc2c(NC(=O)Nc3cccc(C(=O)OC)c3)cccn2n1	-1	50*
Cc1cc(=O)[nH]c2nnc(SCC(=O)c3ccccc3)n12	5	7
O=C(CCn1cnc2cc(-c3noc(-c4ccccn4)n3)ccc21)N1CCOCC1	3	0
CC(=O)c1cc(-c2ccc(F)cc2)n(CC(=O)NCc2ccc(N(C)C)cc2)c1C	-23	-5
Cc1ncc(C(=O)N2CCC(C3(C)CCCCN(CCc4ccccc4)C3=O)CC2)c(C)n1 (configuration not stated)	-1	-8
CC(=O)Nc1ccc(NC(=O)Nc2ccc(F)cc2)cc1	7	19
O=C(Nc1ccc2c(c1)OCCO2)c1ccc(N2CCCCC2)nn1	5	59*
CC1(O)CC(=O)c2c(cc3cc(O)cc(O)c3c2O)C1 (configuration not stated)	75*	68*
SMILES	OTUD3 inh	USP28 block
O=S(=O)(c1ccc(F)cc1)N1CCCC1c1ccnc(Nc2cnccn2)n1 (configuration not stated)	12	45*
CC(C)=CCC/C(C)=C/CC/C(C)=C/Cc1c(C)[nH]c2ccccc2c1=O	8	7
O=C(Nc1cccnc1)NC1CCCCC1	-1	0
COc1ccc(C(=O)NCC(=O)N2CCCc3ccccc32)cc1	8	4
Cc1ccc(NC(=O)c2cccn2Cc2noc(C3CC3)n2)cc1	-7	0
SC(COCc1ccccc1)CN1CCN(c2ccccc2)CC1 (configuration not stated)	33*	24
Cc1ccc(NC(=O)Nc2cnn(-c3ncncc3N3CCOCC3)c2)cc1	-10	1
Fc1ccc(Oc2nc(CN3CCOCC3)nc3sc4c(c23)CCCC4)c(Cl)c1	-9	58*
O=c1ncn(Cc2ccc3c(c2)OCO3)cc1-c1ncc(C(F)(F)F)cc1Cl	2	3
CCOc1ccccc1C(=O)Nc1ccc2c(c1)Sc1ncccc1C(=O)N2C	-15	40*
c1ccc(Cc2nnc(N3CCOCC3)c3ccccc23)cc1	14	34*
Cc1cc(C)c2nc(N3CCCC(C(=O)NCCN4CCN(c5cccc(C)c5C)CC4)C3)sc2c1 (configuration not stated)	1	0
O=C(c1ccnc(N2CCCC2)c1)N1CCOC2(CC=CCN(Cc3ccccc3)C2=O)C1 (configuration not stated)	-1	-5
CCC(=O)N1CCC(c2nc(C)c(-c3ccnc(C)n3)s2)CC1	-3	-10
CC(C)OC(=O)c1ccc(NC(=O)c2cccc(-n3cnnc3)n2)cc1	19	16
Cc1n[nH]c(C)c1CC(=O)N1CCCC(c2ccc3cn[nH]c3n2)C1 (configuration not stated)	-2	-1
Cc1cccc(O)c1C(=O)OC(C)c1cccc2nc3c(C(=O)O)cc4c(c3nc12)C(C)c1cccc2c1N4c1cccc(C(=O)O)c1N2 (configuration not stated)	101*	100*
COc1ccc(-c2ocnc2C(=O)NCc2ccc(F)cc2)cc1OC	1	14
CCn1cc(S(=O)(=O)Nc2ncn(Cc3ccccc3F)n2)cn1	-9	-3
O=C(NC1CCCCC1)c1cccc(COc2ccc3c(c2)CCC3)c1	-4	-8
